Reference: the supplement of paper PMC10849652
Of roughly 8,800 targets only a part is listed; those with a hit were picked by preference. About 0.5% of all pairs of compound and target were hits. A number with no mark means an inactive call.

Tests used:
Test in all cases: log2 fold change, soluble protein after heating vs DMSO (PISA); higher = thermal stabilisation; K562 lysate, 10 uM; active = over 0.2 and 3.5 SD of the protein, either way, in both replicates (recomputed)
lapatinib = compound: CS(=O)(=O)CCNCc1ccc(-c2ccc3ncnc(Nc4ccc(OCc5cccc(F)c5)c(Cl)c4)c3c2)o1 [lapatinib]
Method in brief: (§1)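 A 30 min treatment with 10 μM compound was applied to crude K562 extract at 1 mg/mL protein in PBS pH 7.4 with 1 mM MgCl2. Heating for 3 min spanned 48°C-58°C, after which aliquots were pooled, adjusted to 0.5% NP-40 at 4°C and spun at 21,000xg for 90 min. TMTpro 16plex LC-MS/MS of the supernatant, with channel sums equalised, gave values recorded as log-two fold change in thermal stability against solvent controls, from duplicates.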

pictilisib = compound: CS(=O)(=O)N1CCN(Cc2cc3nc(-c4cccc5[nH]ncc45)nc(N4CCOCC4)c3s2)CC1 [pictilisib]
Method in brief: as §1

crizotinib = compound: C[C@@H](Oc1cc(-c2cnn(C3CCNCC3)c2)cnc1N)c1c(Cl)ccc(F)c1Cl [crizotinib]
Method in brief: as §1

[1] = compound: C[C@H](C1=CC=C(C=C1)C(=O)NC2=C3C=CNC3=NC=C2)N
Method in brief: as §1

duvelisib = compound: C[C@H](Nc1ncnc2nc[nH]c12)c1cc2cccc(Cl)c2c(=O)n1-c1ccccc1 [duvelisib]
Method in brief: as §1

gandotinib = compound: Cc1cc(Nc2cc(CN3CCOCC3)c3nc(C)c(Cc4ccc(Cl)cc4F)n3n2)n[nH]1 [gandotinib]
Method in brief: as §1

tozasertib = compound: Cc1cc(Nc2cc(N3CCN(C)CC3)nc(Sc3ccc(NC(=O)C4CC4)cc3)n2)n[nH]1 [tozasertib]
Method in brief: as §1

doramapimod = compound: Cc1ccc(-n2nc(C(C)(C)C)cc2NC(=O)Nc2ccc(OCCN3CCOCC3)c3ccccc23)cc1 [doramapimod]
Method in brief: as §1

bafetinib = compound: Cc1ccc(NC(=O)c2ccc(CN3CC[C@H](N(C)C)C3)c(C(F)(F)F)c2)cc1Nc1nccc(-c2cncnc2)n1 [bafetinib]
Method in brief: as §1

[2] = compound: Cc1cccc(CC(=O)N2CCc3c2ccc(-c2cn(C)c4ncnc(N)c24)c3F)n1
Method in brief: as §1

UniProt P32780, sequence (P32780 whole entry, looked up): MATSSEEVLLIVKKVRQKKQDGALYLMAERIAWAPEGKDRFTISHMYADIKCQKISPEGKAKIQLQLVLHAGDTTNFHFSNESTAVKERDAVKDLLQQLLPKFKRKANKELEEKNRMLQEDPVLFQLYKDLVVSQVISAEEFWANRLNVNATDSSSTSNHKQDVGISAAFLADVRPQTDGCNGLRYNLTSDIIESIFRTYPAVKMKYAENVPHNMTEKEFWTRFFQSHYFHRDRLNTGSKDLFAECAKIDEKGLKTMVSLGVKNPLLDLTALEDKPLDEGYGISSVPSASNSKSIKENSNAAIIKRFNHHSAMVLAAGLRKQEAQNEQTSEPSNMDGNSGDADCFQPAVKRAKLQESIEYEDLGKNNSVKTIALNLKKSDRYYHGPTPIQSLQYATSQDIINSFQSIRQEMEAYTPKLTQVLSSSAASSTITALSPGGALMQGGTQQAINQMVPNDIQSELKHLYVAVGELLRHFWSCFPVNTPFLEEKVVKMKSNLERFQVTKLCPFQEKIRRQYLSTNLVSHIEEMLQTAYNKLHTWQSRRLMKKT
UniProt Q8IYU2, sequence (Q8IYU2 whole entry, looked up): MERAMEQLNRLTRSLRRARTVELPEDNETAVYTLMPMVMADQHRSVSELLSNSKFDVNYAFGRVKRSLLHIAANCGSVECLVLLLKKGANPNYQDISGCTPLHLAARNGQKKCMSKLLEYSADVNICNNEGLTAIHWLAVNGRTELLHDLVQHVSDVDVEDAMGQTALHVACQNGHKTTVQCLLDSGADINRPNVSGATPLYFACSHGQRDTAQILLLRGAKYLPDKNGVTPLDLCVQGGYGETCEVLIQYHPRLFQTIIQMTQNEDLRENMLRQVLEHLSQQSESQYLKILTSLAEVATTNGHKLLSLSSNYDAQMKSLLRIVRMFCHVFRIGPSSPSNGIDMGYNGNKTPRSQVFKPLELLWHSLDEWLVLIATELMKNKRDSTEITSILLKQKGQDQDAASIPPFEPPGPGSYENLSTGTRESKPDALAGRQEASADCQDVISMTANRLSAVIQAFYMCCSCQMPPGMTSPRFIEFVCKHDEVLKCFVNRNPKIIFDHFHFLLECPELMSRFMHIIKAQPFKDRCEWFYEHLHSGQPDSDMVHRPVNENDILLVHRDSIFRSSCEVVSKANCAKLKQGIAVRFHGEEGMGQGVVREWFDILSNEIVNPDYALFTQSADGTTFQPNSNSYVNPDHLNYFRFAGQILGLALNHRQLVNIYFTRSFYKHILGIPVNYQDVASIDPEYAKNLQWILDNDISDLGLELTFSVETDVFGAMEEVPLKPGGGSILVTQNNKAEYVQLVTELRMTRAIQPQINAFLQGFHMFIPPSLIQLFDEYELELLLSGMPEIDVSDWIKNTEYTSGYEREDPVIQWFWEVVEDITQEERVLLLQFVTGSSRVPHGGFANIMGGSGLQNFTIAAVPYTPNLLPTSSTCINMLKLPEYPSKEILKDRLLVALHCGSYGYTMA
UniProt P50747, sequence (P50747 whole entry, looked up): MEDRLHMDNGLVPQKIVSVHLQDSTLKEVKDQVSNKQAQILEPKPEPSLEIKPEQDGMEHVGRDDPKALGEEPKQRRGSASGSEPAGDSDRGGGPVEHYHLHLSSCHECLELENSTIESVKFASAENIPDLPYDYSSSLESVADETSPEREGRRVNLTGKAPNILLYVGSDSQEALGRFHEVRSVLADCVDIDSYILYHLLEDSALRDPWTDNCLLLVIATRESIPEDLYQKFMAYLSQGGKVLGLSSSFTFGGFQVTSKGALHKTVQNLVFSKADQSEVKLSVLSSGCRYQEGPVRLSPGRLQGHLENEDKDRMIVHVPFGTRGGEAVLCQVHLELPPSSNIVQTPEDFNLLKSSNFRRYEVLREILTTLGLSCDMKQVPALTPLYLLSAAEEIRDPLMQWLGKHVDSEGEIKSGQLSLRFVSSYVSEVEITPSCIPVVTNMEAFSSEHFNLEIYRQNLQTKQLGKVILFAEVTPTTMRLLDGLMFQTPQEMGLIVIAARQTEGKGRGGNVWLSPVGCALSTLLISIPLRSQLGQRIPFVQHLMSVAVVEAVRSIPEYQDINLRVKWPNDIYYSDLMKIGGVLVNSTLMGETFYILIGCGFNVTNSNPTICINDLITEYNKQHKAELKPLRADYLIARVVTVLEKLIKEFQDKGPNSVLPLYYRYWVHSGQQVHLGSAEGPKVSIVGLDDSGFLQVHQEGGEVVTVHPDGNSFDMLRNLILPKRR
UniProt Q92805, sequence (Q92805 whole entry, looked up): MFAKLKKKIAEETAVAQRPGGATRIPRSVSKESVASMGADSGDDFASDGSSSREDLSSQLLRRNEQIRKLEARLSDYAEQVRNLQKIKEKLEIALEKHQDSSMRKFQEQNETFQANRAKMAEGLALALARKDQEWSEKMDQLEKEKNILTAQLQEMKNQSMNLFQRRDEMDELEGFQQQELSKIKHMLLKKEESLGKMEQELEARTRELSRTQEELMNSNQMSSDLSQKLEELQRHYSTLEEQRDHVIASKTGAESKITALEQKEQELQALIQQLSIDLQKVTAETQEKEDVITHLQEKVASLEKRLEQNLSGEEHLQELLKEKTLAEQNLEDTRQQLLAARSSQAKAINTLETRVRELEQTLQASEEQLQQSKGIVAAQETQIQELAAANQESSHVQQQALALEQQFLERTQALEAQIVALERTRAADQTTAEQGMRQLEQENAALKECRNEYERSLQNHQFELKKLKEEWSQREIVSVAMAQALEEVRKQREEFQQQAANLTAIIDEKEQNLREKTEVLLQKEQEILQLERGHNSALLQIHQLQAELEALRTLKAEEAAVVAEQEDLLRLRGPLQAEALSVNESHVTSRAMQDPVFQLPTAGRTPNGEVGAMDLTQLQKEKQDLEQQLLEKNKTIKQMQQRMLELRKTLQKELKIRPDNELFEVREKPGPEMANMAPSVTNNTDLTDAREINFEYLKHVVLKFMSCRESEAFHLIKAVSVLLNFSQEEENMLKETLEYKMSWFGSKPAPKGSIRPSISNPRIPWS
UniProt O14979, sequence (O14979 whole entry, looked up): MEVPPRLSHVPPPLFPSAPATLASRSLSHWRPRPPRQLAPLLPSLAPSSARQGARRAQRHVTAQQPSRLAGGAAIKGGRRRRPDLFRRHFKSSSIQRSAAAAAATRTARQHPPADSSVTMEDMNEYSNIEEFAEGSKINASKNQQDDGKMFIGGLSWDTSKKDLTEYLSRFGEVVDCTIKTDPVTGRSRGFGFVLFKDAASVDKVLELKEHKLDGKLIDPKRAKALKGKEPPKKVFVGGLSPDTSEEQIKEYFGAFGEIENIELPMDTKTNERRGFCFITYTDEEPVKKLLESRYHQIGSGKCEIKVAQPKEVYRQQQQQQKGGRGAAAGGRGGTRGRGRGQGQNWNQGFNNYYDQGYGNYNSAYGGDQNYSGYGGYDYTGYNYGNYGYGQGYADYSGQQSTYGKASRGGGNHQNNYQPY
UniProt Q75QN2, sequence (Q75QN2 whole entry, looked up): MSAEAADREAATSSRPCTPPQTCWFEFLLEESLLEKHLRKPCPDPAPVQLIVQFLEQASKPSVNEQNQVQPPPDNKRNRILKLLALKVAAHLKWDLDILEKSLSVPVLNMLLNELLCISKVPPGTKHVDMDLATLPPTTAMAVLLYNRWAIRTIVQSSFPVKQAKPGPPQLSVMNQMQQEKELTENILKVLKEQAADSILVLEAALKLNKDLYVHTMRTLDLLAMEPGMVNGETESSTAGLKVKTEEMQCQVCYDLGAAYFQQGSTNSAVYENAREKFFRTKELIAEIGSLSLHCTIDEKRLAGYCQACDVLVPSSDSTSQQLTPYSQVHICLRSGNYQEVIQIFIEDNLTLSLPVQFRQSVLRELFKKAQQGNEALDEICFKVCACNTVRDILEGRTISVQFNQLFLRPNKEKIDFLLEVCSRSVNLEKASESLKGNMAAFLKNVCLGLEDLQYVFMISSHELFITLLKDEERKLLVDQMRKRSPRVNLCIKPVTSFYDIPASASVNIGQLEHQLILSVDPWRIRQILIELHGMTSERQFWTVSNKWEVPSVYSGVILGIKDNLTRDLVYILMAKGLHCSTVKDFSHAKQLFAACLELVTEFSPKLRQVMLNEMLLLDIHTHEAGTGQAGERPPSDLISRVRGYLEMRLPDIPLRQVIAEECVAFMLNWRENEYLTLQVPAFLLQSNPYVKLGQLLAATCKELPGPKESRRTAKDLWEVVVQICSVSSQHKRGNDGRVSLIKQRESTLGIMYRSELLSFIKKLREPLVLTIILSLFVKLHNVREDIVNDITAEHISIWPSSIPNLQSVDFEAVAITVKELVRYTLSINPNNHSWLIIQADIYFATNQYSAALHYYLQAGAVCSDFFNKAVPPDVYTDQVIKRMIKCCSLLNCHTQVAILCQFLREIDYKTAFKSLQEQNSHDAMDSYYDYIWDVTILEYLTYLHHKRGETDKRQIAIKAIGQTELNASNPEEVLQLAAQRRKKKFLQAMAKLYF
UniProt Q9H6K1, sequence (Q9H6K1 whole entry, looked up): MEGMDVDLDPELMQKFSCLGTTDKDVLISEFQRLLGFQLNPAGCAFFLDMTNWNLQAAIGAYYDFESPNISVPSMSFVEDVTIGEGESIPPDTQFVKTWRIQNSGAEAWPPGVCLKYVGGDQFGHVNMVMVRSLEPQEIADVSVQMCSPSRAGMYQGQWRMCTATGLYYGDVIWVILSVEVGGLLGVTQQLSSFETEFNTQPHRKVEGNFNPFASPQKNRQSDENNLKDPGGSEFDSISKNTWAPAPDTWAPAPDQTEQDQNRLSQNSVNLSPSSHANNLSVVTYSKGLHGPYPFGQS
UniProt Q99714, sequence (Q99714 whole entry, looked up): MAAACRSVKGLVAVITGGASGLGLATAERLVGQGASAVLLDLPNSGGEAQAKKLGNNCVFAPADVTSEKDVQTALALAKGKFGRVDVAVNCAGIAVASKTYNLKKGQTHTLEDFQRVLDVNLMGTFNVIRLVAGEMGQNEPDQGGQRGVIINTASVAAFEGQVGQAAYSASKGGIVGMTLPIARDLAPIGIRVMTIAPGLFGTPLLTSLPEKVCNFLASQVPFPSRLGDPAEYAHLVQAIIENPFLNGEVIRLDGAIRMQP

Row | Target | log2 fold change (lapatinib) | log2 fold change (pictilisib) | log2 fold change (crizotinib) | log2 fold change [1] | log2 fold change (duvelisib) | log2 fold change (gandotinib) | log2 fold change (tozasertib) | log2 fold change (doramapimod) | log2 fold change (bafetinib) | log2 fold change [2]
1 | HNRNPD isoform 2 (UniProt Q14103) | 0.047 | 0.043 | 0.034 | 0.559 (active) | 0.015 | -0.085 | 0.004 | -0.023 | 0.095 | -0.108
2 | GSK3A (UniProt P49840) | -0.026 | 0.207 | 0.069 | -0.002 | 0.016 | 0.641 (active) | -0.017 | 0.002 | 0.008 | -0.02
3 | HSD17B10 (UniProt Q99714) | -0.031 | -0.013 | 0.002 | -0.049 | 0.013 | 0.022 | -0.031 | -0.008 | 0 | 0.026
4 | GSTP1 (UniProt P09211) | -0.015 | 0.021 | -0.018 | -0.025 | 0.001 | -0.035 | -0.007 | -0.006 | 0.01 | 0.003
5 | HS1BP3 (UniProt Q53T59) | 0.024 | -0.019 | 0.006 | -0.253 (active) | -0.047 | 0.068 | 0.021 | -0.019 | -0.048 | 0.074
6 | HIST2H2BC (UniProt Q6DN03) | -0.024 | 0.02 | -0.024 | 0.183 | -0.083 | -0.054 | 0.019 | 0.007 | 0.018 | -0.019
7 | HSPB1 (UniProt P04792) | -0.017 | -0.013 | 0.036 | 0.008 | 0.014 | -0.018 | -0.017 | -0.31 (active) | -0.031 | -0.021
8 | INTS5 (UniProt Q6P9B9) | -0.688 | 0.018 | -0.082 | 0.048 | -0.022 | -0.235 | 0.009 | -0.002 | -0.092 | 0.054
9 | IMMT (UniProt Q16891) | -0.058 | 0.001 | -0.049 | -0.006 | -0.039 | -0.134 | 0.02 | 0.011 | -0.053 | 0.023
10 | HIST2H2AA3 (UniProt Q6FI13) | 0.001 | -0.016 | 0.049 | 0.555 (active) | -0.044 | -0.143 | 0.022 | -0.088 | 0.159 | -0.171
11 | HLCS (UniProt P50747) | -0.026 | -0.022 | -0.009 | 0.199 | 0.016 | -0.002 | 0.006 | 0.026 | -0.045 | -0.007
12 | KDM1A (UniProt O60341) | -0.01 | -0.029 | -0.036 | -0.055 | -0.025 | -0.056 | -0.031 | 0.015 | -0.016 | 0.025
13 | GSE1 (UniProt Q14687) | 0.006 | -0.032 | -0.014 | -0.073 | -0.015 | 0.011 | 0.008 | -0.019 | -0.006 | 0.051
14 | IGF2BP3 (UniProt O00425) | 0.013 | -0.038 | -0.031 | -0.032 | 0.017 | -0.04 | 0.001 | -0.006 | -0.045 | 0.053
15 | GOLPH3L (UniProt Q9H4A5) | 0.019 | -0.048 | -0.106 | -0.028 | -0.027 | -0.05 | -0.071 | -0.009 | -0.146 | 0.029
16 | HSPA14 (UniProt Q0VDF9) | -0.016 | 0.023 | -0.02 | -0.038 | 0.007 | -0.039 | 0.018 | 0.003 | -0.026 | 0.037
17 | IMPDH1 isoform 6 (UniProt P20839) | -0.001 | 0.01 | -0.021 | -0.061 | -0.013 | 0.046 | 0.014 | 0.033 | -0.037 | 0.064
18 | HACE1 (UniProt Q8IYU2) | -0.05 | 0.005 | 0.026 | -0.491 (active) | 0.033 | 0.302 | -0.036 | 0.015 | -0.036 | 0.426
19 | GTF2H4 (UniProt Q92759) | -0.026 | 0.027 | -0.025 | 0.061 | -0.01 | -0.14 | 0.031 | 0 | -0.039 | 0.038
20 | HECTD3 (UniProt Q5T447) | -0.047 | -0.098 | -0.034 | -0.001 | -0.006 | -0.013 | 0.018 | 0.056 | -0.13 | -0.004
21 | HNRNPLL (UniProt Q8WVV9) | 0.017 | -0.026 | -0.038 | -0.01 | -0.016 | -0.031 | 0 | 0.01 | -0.031 | 0.027
22 | HNRNPDL (UniProt O14979) | 0.04 | -0.002 | -0.005 | 0.016 | 0.04 | -0.025 | -0.056 | 0.104 | 0.072 | -0.035
23 | GOLGA1 (UniProt Q92805) | -0.406 (active) | 0.007 | 0.012 | 0.056 | -0.101 | 0.024 | -0.087 | 0.001 | -0.066 | -0.025
24 | HAUS3 (UniProt Q68CZ6) | -0.011 | -0.001 | -0.084 | 0.013 | -0.042 | -0.059 | 0.014 | -0.034 | -0.11 | 0.079
25 | HDAC3 (UniProt O15379) | 0.02 | 0.008 | 0.015 | 0.076 | -0.067 | -0.015 | 0.054 | -0.024 | -0.005 | -0.045
26 | INTS8 (UniProt Q75QN2) | 0.028 | 0.104 | -0.046 | 0.015 | -0.051 | -0.163 | 0.04 | 0.021 | -0.142 | 0.036
27 | ILRUN (UniProt Q9H6K1) | -0.045 | -0.033 | 0.009 | -0.025 | 0.016 | 0.012 | 0.013 | -0.028 | -0.023 | -0.017
28 | H2AFY (UniProt O75367) | -0.021 | 0.036 | 0.051 | -0.135 | 0.01 | 0.084 | -0.108 | -0.138 | -0.011 | 0.049
29 | GTF2H1 (UniProt P32780) | -0.03 | -0.017 | -0.028 | 0.032 | 0.023 | 0.035 | -0.019 | -0.001 | -0.03 | -0.021
30 | HMGN5 (UniProt P82970) | -0.058 | 0.032 | 0.046 | 0.239 | 0.018 | -0.081 | 0.02 | -0.066 | 0.013 | -0.184
